The values that follow come from PubChem BioAssay.

Molecules are shown by their SMILES. The source made the active and inactive calls.

Test [1] can be described thus: optical density shifts of acrAB sulA E. coli – strain DRC41, OD650, 48 h, E. coli filamentation inducer project, primary screen (AID 1152).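 Also: E. coli MC1000 strain DRC41 lacking acrAB efflux pump and sulA.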 Particulars: higher = more signal, called active from +8 up or from −8 down.
The nature of test [2]: probe aLefty1 binding on compound microarray – biochemical, small-molecule microarray, 635/667 nm fluorescence, primary screen (AID 1153).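 Also: score merges spot fluorescence with signal-to-noise ratio from the scanned slide images.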 The conditions noted are these: higher = more signal.
The nature of test [3]: plasmodial surface anion channel blockers, osmotic lysis – cell-based, P. falciparum Indochina, OD700, 1 h, primary screen (AID 1154). Particulars: P. falciparum Indochina infected RBC osmotic lysis, higher = more signal, called active from +8 up or from −8 down.
Test [4] in a line: plasmodial surface anion channel blockers, osmotic lysis – cell-based, P. falciparum Indochina, OD700, 2 h, primary screen (AID 1155).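 Also: lysis reports solute entry through the parasite surface anion channel PSAC.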 Particulars: P. falciparum Indochina infected erythrocytes, higher = more signal, called active from +8 up or from −8 down.
Test [5] is described as follows: changes in parasitized red cell lysis, either direction – P. falciparum Indochina, OD700, 3 h, PSAC antagonist project, primary screen (AID 1156). Particulars: P. falciparum-infected erythrocytes, osmotic lysis, higher = more signal, called active from +8 up or from −8 down.
Test [6] is described as follows: plasmodial surface anion channel blockers, osmotic lysis – cell-based, P. falciparum Indochina, OD700, 18 h, primary screen (AID 1157). Particulars: P. falciparum Indochina infected erythrocytes, osmotic lysis OD700, 18 h; higher = more signal, called active from +8 up or from −8 down.
A short description of test [7]: S6 kinase pathway phospho-S6 level changes – cell-based, A549, cytoblot, luminescence, serum-stimulated, primary screen (AID 1158).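 Also: serum-stimulated A549 lung adenocarcinoma cells; signal is phosphorylated S6 detected by cytoblot immunostaining with HRP secondary.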 Particulars: 5 h, higher = more signal.
Test [8] addresses NADPH oxidase 2 (Homo sapiens) (UniProt P04839). Kind of test: compounds shifting NOX2 Amplex Red fluorescence – cell-based, HEK293-NOX2, PMA-stimulated, NOX inhibitor project, primary screen (AID 1159). Also: test concentration not given here. The conditions noted are these: 45 min, higher = more signal, called active from +8 up or from −8 down.
For test [9], the target named is NADPH oxidase 4 (Homo sapiens) (UniProt Q9NPH5). Kind of test: compounds shifting NOX4 Amplex Red fluorescence – cell-based, HEK293-NOX4, tetracycline-induced, NOX inhibitor project, primary screen (AID 1160). Particulars: HEK293-NOX4, Amplex Red H2O2 fluorescence, 45 min; higher = more signal, called active from +8 up or from −8 down.
Test [10] addresses NADPH oxidase 5 (Homo sapiens) (UniProt Q96PH1). Kind of test: compounds shifting NOX5 Amplex Red fluorescence – cell-based, HEK293-NOX5, NOX inhibitor project, primary screen (AID 1161). Particulars: HEK293-NOX5, ionomycin, 45 min, higher = more signal.
A short description of test [11]: compound effects on lung adenocarcinoma cell viability – A549, calcein-AM fluorescence, 48 h, basal, profiling panel (AID 1162). Also: test concentration not given here. Particulars: higher = more signal.
Test [12] is described as follows: compound effects on differentiated 3T3-L1 adipocyte viability – cell-based, 3T3-L1 adipocytes, calcein-AM fluorescence, 48 h, basal, profiling panel (AID 1163). Also: test concentration not given here. The conditions noted are these: 3T3-L1 adipocytes viability, higher = more signal.
Test [13] can be described thus: compound effects on hepatocellular carcinoma cell viability – HepG2, calcein-AM fluorescence, 48 h, basal, profiling panel (AID 1164). Also: test concentration not given here. Particulars: higher = more signal.
Test [14] in a line: compound effects on multiple myeloma cell viability – MM1S, calcein-AM fluorescence, 48 h, basal, profiling panel (AID 1165).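 Also: viability of MM1S multiple myeloma cells under basal unstimulated conditions; test concentration not given here.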 Particulars: higher = more signal.
Test [15] is described as follows: calcein-AM signal in unstimulated myeloma cells – cell-based, calcein-AM fluorescence, 48 h, PK04 Diversity Set, profiling panel (AID 1166).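 Also: cells grown under basal conditions without added stimulus; test concentration not given here.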 The conditions noted are these: RPMI8226 myeloma viability, higher = more signal.
Test [16] can be described thus: JC-1 mitochondrial signal, unstimulated HepG2 cells – cell-based, JC-1 fluorescence, 24 h, 100 nL compound, profiling panel (AID 1167). Also: test concentration not given here. The conditions noted are these: HepG2 mitochondrial potential, higher = more signal.
Test [17] in a line: JC-1 mitochondrial signal, unstimulated adipocytes – cell-based, JC-1 fluorescence, 3T3-L1 adipocytes, 24 h, 100 nL compound, profiling panel (AID 1168). Also: test concentration not given here. Particulars: JC-1 mitochondrial fluorescence, higher = more signal, called active from +8 up or from −8 down.
Test [18] is described as follows: JC-1 mitochondrial signal, unstimulated myeloma cells – cell-based, JC-1 fluorescence, RPMI8226, 24 h, 100 nL compound, profiling panel (AID 1169). Also: test concentration not given here. The conditions noted are these: JC-1 mitochondrial potential fluorescence, higher = more signal.
A short description of test [19]: JC-1 mitochondrial signal, unstimulated MM1S myeloma – cell-based, JC-1 fluorescence, 24 h, 100 nL compound, profiling panel (AID 1170). Also: test concentration not given here. The conditions noted are these: MM1S mitochondrial potential, higher = more signal.
Test [20] in a line: resazurin metabolic signal in A549 cells – cell-based, resazurin fluorescence, 24 h, PK04 Diversity Set, profiling panel (AID 1171). Also: test concentration not given here. The conditions noted are these: A549 viability, higher = more signal, called active from +8 up or from −8 down. For orientation: Resazurin is reduced to fluorescent resorufin, in cell work by metabolically active cells.

Chain of NADPH oxidase 5 (Homo sapiens) (Q96PH1 whole entry, looked up): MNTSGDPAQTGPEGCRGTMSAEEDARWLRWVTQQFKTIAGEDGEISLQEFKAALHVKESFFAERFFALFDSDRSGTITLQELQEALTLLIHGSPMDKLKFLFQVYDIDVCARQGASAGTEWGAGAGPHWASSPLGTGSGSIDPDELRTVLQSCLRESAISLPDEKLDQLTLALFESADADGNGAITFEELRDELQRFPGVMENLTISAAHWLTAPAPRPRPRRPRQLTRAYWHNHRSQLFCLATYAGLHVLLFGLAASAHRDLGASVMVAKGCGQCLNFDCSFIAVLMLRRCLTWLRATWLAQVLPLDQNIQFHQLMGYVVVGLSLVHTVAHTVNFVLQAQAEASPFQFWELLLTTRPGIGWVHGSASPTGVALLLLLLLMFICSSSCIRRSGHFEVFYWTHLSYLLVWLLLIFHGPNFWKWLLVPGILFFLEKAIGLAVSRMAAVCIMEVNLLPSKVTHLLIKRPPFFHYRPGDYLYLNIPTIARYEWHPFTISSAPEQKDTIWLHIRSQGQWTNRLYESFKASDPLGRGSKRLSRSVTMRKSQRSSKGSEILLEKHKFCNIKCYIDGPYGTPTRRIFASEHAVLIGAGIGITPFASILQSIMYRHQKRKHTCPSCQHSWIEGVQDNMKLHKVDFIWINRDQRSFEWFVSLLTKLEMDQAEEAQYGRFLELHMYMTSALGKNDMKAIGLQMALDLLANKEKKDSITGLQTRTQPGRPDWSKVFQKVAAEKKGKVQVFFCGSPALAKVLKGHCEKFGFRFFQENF
Chain of NADPH oxidase 4 (Homo sapiens) (Q9NPH5 whole entry, looked up): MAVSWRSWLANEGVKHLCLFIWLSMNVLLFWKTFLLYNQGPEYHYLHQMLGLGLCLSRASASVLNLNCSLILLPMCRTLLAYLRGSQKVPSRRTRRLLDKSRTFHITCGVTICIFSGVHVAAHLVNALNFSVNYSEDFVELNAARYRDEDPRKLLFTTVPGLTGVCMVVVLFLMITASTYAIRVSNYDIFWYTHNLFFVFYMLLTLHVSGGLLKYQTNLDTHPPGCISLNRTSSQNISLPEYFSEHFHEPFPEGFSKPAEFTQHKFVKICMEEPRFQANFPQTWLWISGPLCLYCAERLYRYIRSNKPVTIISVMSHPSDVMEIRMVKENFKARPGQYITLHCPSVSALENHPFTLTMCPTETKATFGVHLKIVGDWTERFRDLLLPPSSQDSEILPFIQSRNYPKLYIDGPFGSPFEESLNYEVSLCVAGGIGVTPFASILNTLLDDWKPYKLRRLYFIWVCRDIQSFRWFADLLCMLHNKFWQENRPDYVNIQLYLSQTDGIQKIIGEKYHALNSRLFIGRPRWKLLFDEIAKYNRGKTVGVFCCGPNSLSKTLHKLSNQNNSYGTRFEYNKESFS
Chain of NADPH oxidase 2 (Homo sapiens) (P04839 whole entry, looked up): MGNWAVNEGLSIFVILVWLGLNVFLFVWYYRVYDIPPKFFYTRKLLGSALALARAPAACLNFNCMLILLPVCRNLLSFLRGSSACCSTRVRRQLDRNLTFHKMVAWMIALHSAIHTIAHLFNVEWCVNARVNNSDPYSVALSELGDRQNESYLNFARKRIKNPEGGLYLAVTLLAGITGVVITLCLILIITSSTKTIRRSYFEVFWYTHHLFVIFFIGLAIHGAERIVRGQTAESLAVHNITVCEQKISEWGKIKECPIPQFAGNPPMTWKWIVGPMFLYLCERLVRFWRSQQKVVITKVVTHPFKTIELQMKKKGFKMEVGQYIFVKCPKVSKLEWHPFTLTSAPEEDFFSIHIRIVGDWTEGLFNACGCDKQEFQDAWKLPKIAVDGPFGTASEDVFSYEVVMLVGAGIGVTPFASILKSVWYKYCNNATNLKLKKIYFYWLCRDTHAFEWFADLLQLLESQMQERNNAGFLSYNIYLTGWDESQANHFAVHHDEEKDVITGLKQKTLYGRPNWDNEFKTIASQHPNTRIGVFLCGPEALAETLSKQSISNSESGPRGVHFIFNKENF

In the case of `CN1C(=O)C2C(C1=O)C1C=C(c3ccc(CO)cc3)C2C(C2CC2)N1C` (stereo not given), the z-score in test [1] is 0.235 (inactive); in [3] it was 0.773 (inactive); in test [4], 0.892 (inactive); in test [5], 0.472 (inactive); in test [6], 0.184 (inactive); in test [7], 0.691. The z-score in test [8] is -1.19 (inactive); in test [9], -0.394 (inactive); in test [10], 0.163; in [11], 0.632; in test [12] it was 1.29; in test [13], -0.799. Further, the z-score in [14] is 0.535; in [15], -0.594; in test [16], 0.399; in test [17], -0.768 (inactive); in test [18] it was 0.178; in test [19], -0.0509. Also, in test [20], the z-score was -0.694 (inactive). Also, the composite z-score in test [2] is -0.177.

With `CCCCC(O)C1C=CC2C(=O)N(c3ccccc3)C(=O)C2N1Nc1ccc([N+](=O)[O-])cc1` (stereo not given), the z-score in [1] is 0.372 (inactive); in [3] it was 14.2 (active); in test [4] it was 1.38 (inactive); in test [5], 0.371 (inactive); in test [6], -1.06 (inactive); in [7], 0.581. In addition, the z-score in test [8] is -1.08 (inactive); in [9], -1.65 (inactive); in [10], -0.302; in test [11] it was 0.286; in test [12], -0.229; in [13] it was 0.0784. The z-score in test [14] is -0.72; in test [15], -0.438; in test [16], -0.573; in [17] it was -1.08 (inactive); in test [18], -0.147; in [19] it was -0.745. The z-score in test [20] was 0.113 (inactive). In test [2], this molecule had a composite z-score of 0.683.

Regarding `CCCC=C(CCC)[C@@H](NC(=O)c1ccc(C(F)(F)F)cc1)c1ccc(C(F)(F)F)cc1`, the z-score in test [1] was -1.35 (inactive); in [3], 1.23 (inactive); in test [4], 0.588 (inactive); in test [5] it was -0.957 (inactive); in test [6] it was 1.25 (inactive); in [7] it was -0.523. In addition, the z-score in test [8] was -0.0499 (inactive); in test [9], -0.414 (inactive); in [10], 2.97; in test [11], -1.88; in [12], -0.0493; in [13], -0.751. Further, the z-score in test [14] is -1.53; in test [15] it was -3.65; in test [16], 4.85; in test [17] it was 0.216 (inactive); in test [18], -0.235; in test [19] it was -0.678. For the same molecule, the z-score in test [20] is 0.949 (inactive). For the same molecule, the composite z-score in test [2] is 0.792.

On to `O=C1NC(=O)C2C1C=CC(C(O)c1ccc(B(O)O)cc1)N2Nc1ccc(Cl)cc1Cl` (stereo not given), for which the z-score in [1] was -2.48 (inactive); in [3] it was 1.8 (inactive); in test [4] it was 0.917 (inactive); in [5] it was -0.577 (inactive); in test [6], 0.654 (inactive); in test [7] it was -1.07. Moreover, the z-score in [8] was -2.66 (inactive); in test [9], -5.04 (inactive); in test [10], -6.42; in test [11] it was -0.591; in test [12], -1.33; in test [13] it was -1.19. Besides, the z-score was -1.62 in [14]; -1.58 in [15]; -1.75 in test [16]; -1.12 (inactive) in [17]; 0.482 in test [18]; -0.682 in test [19]. The z-score in test [20] was -0.616 (inactive). Moreover, the composite z-score in test [2] came out at 0.199.

As to `COCC(=C=CC[C@H](O)c1ccccc1OCCO)C[C@H](O)COCc1ccccc1`, the z-score in [1] was -0.186 (inactive); in test [3] it was 9.07 (active); in test [4], 1.07 (inactive); in [5] it was 0.287 (inactive); in [6], 0.896 (inactive); in test [7] it was -0.408. In addition, the z-score in test [8] was 0.0204 (inactive); in test [9], -1.22 (inactive); in test [10], -1.92; in test [11], 0.428; in test [12], 0.152; in test [13], 0.024. In addition, the z-score in test [14] was -2.02; in test [15], -0.311; in test [16], 1.37; in [17], -0.437 (inactive); in test [18], -0.138; in test [19] it was -0.382. Besides, the z-score in test [20] is 0.857 (inactive). The molecule also had a composite z-score in test [2] of 0.131.

As for `COc1ccc([Si](C)(C)[C@@H]2[C@@H](CC(=O)N3Cc4ccccc4C[C@H]3CO)O[C@]3(C(=O)N(Cc4cccc(N5CCOC5=O)c4)c4ccccc43)[C@H]2C)cc1`, the z-score in test [1] was -0.207 (inactive); in [3] it was 5.29 (inactive); in [4], 1.06 (inactive); in test [5] it was 0.599 (inactive); in test [6], 0.548 (inactive); in [7], 0.114. The z-score is -2.65 (inactive) in [8]; 1.1 (inactive) in [9]; -1.02 in [10]; -1.43 in test [11]; 1.69 in test [12]; -0.443 in test [13]. The z-score in test [14] is -2.51; in test [15], -3.32; in test [16] it was -0.0282; in [17], 0.192 (inactive); in test [18], -1.16; in test [19], -1.01. Besides, the z-score in test [20] was -2.45 (inactive). This molecule also displayed a composite z-score in [2] of 0.647.

As for `CN(C)CCCNC(=O)[C@@]1(C)c2ccccc2C(=O)N(Cc2ccc(OC(F)(F)F)cc2)[C@H]1c1ccc(CO)cc1`, the z-score in [1] is -0.796 (inactive); in test [3], 1.53 (inactive); in [4], -0.103 (inactive); in test [5], 2.79 (inactive); in [6], 0.328 (inactive); in test [7], 0.235. Moreover, the z-score in [8] was -0.607 (inactive); in [9], -0.303 (inactive); in test [10] it was -1.63; in test [11] it was 0.173; in [12] it was 0.886; in test [13], -0.261. The z-score in test [14] was -0.0385; in test [15], 0.513; in [16], 1.88; in test [17], -0.422 (inactive); in [18] it was -0.136; in test [19], 0.197. Moreover, the z-score in test [20] is 0.074 (inactive). This molecule had a composite z-score in [2] of -0.104.

For `CC(C)C(O)C1C=CC2C(=O)NC(=O)C2N1Nc1ccccn1` (stereo not given), the z-score in [1] was -0.668 (inactive); in test [3] it was -0.292 (inactive); in [4], 0.695 (inactive); in test [5], -0.0484 (inactive); in test [6] it was 0.826 (inactive); in [7] it was -0.846. In addition, the z-score in [8] is -1.22 (inactive); in test [9], -1.41 (inactive); in test [10], -1.79; in [11], -0.188; in test [12], 0.258; in [13] it was 0.0775. Besides, the z-score was 0.253 in test [14]; 0.11 in test [15]; 0.119 in [16]; -1.28 (inactive) in test [17]; 0.231 in [18]; -0.0451 in test [19]. Further, the z-score in [20] was -1.05 (inactive). The molecule also came in with a composite z-score in [2] of 0.134.

As to `COc1ccc([Si](C)(C)[C@@H]2[C@@H](CC(=O)N(CCO)Cc3ccccc3)O[C@]3(C(=O)N(Cc4ccc(N5C(=O)c6cccc7cccc5c67)cc4)c4ccccc43)[C@H]2C)cc1`, the z-score is -0.414 (inactive) in test [1]; 7.3 (inactive) in test [3]; 2.33 (inactive) in test [4]; 0.296 (inactive) in [5]; 1.14 (inactive) in test [6]; 0.487 in test [7]. Further, the z-score was 1.28 (inactive) in [8]; -0.496 (inactive) in test [9]; 2.72 in test [10]; -0.538 in test [11]; 0.427 in test [12]; -1.43 in test [13]. Also, the z-score in test [14] is -1.82; in test [15], -3.52; in test [16] it was -0.038; in test [17], 0.161 (inactive); in test [18], -1.02; in test [19] it was -1.18. Moreover, the z-score in [20] is -1.51 (inactive). In [2], the composite z-score came to 0.004.
